Cav32 inh = human Cav3.2 channel inhibition, primary screen | O95180 | Cav3.2-expressing cells, Fluo-4 calcium fluorescence FDSS; hits give low values | B-score at 10 µM | actives 4% (n = 100,000) | AID 449739;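 active = single-dose well whose peak fluorescence ratio is a statistical outlier from its plate by either plate-standardised score or position-corrected B-score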
CYP2C19 inh = blocks human cytochrome P450 2C19 | inhibition, % at 5 µM | CYP2C19 Supersomes, luciferin-H EGE luminescence, 30 min | P33261 | actives 21% (n = 96,000);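 active = CYP2C19 inhibition above a set limit at 5 µM in the primary screen, cut at about 50% in these data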;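 note: plate controls were negative control wells for no effect and 2.5 mM tranylcypromine positive control for full effect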
CYP2C9 inhib = human CYP2C9 inhibition | CYP2C9 Supersomes, luciferin-H conversion, luminescence | AID 777 | actives 20% (n = 96,000) | inhibition, % at 5 µM | P11712;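 active = blocking of liver enzyme CYP2C9 beyond about 50% at 5 µM, limit read from the data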
Target sequence (P11712 whole entry, looked up): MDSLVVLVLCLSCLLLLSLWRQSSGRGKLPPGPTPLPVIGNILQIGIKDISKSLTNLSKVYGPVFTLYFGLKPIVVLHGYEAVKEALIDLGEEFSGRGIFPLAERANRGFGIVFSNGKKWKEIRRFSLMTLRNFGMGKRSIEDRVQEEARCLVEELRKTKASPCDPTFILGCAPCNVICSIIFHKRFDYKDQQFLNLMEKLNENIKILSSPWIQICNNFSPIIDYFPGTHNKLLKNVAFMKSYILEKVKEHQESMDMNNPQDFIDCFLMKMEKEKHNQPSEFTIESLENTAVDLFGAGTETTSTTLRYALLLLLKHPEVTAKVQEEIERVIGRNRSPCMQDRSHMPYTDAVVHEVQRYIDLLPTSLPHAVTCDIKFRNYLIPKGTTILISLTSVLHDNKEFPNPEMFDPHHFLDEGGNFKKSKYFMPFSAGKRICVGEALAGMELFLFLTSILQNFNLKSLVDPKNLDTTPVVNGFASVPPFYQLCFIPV
CYP2C9 act = activators of human CYP2C9. actives 1.4% (n = 96,000). activation factor at 5 µM. recombinant CYP2C9, luciferin-H conversion, luminescence; hits give high values; factor 1 = untreated enzyme, 0 = blocked. AID 1024;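 active = activation factor of 2 or more for CYP2C9 at a 5 µM dose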;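 note: 0 = sulfaphenazole-blocked wells and 1 = vehicle-only wells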
CYP2C19 activ = activators of human cytochrome P450 2C19. P33261. recombinant CYP2C19, luciferin-H EGE luminescence; hits give high values; 0 = fully inhibited enzyme, 1 = untreated enzyme. activation factor at 5 µM. 96,000 tested, under 10 active. AID 1025;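 active = activation factor of at least 2 at 5 µM in the primary screen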;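 note: 0 = wells with 2.5 mM tranylcypromine and 1 = vehicle-only wells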
* = called active by the depositor; x = not tested or not shown. Most compounds without a hit are left out; they make up all but 27% or so of the library.

SMILES | Cav32 inh | CYP2C19 inh | CYP2C9 inhib | CYP2C9 act | CYP2C19 activ
FC(F)(F)c1cccc(-n2nnnc2C2(N3CCOCC3)CCCCC2)c1 | -1.69 | 56.6* | 26.4 | 0.7 | 0.4
CCOC(=O)c1nc2ccccc2c(=O)n1-c1ccc(C)cc1 | -0.566 | 45.9 | 55.0* | 0.4 | 0.5
COc1cc(C(O)CNC(C)C)cc(F)c1OC (configuration not stated) | 0.685 | x | x | x | x
O=C1NC(=O)[C@]2(Cc3ccccc3N3CCN(c4ccccc4)CC32)C(=O)N1Cc1ccccc1 (some centres not stated) | -3.37 | 71.4* | 91.0* | 0.1 | 0.3
CCN(CC)c1ccc(N=Cc2c(O)n(Cc3ccccc3)c(=O)[nH]c2=O)cc1 | -4.35* | 7.8 | -0.2 | 1 | 0.9
CCOP(=S)(OCC)SCC(=O)NC(C)(CC)C(=O)O (configuration not stated) | 0.787 | -15.0 | 84.0* | 0.2 | 1.1
Cc1ccc(-c2cc(C(F)F)n3ncc(C(=O)N4CCC5(CC4)OCCO5)c3n2)cc1 | 0.174 | 4.7 | 47.2 | 0.5 | 1
CCN1C[C@]2(CO)CC[C@H](OC)[C@@]34C5C[C@H]6[C@H](OC)C5[C@](O)(C[C@H]6OC)[C@@H](C(OC)C23)[C@@H]14 (some centres not stated) | -0.392 | x | x | x | x
CCN1C[C@]2(COC)CC[C@H](O)[C@@]34C5C[C@@H]6[C@@H](OC)C[C@@](O)(C5[C@H]6O)[C@](O)([C@@H](OC)C23)[C@@H]14 (some centres not stated) | -0.0487 | x | x | x | x
CC(C)Cc1[nH]c(=O)c(C#N)c2c1CCC2 | -0.0181 | -13.4 | -12.0 | 1.1 | 1.1
O=C(Nc1ccccc1)Oc1ccccc1 | x | 30.6 | 11.6 | 0.9 | 0.7
Cn1c2ccccc2c2c(C(=O)N3CCC4(CC3)OCCO4)cn(C3CCCCC3)c(=O)c21 | -5.05* | 51.4* | 69.3* | 0.3 | 0.5
CC(C)(C)c1nc(N2CCN(C(=O)c3ccco3)CC2)c2nnn(Cc3ccccc3Cl)c2n1 | -2.09 | 62.1* | 94.7* | 0.1 | 0.4
CCCCn1c(O)c(C(C)=NC(C)c2ccccc2)c(=O)[nH]c1=O (configuration not stated) | -1.02 | 53.5* | 77.3* | 0.2 | 0.5
O=C(c1cccn2c(=O)c3cc(Br)ccc3nc12)N1CCC2(CC1)OCCO2 | 0.465 | 32.0 | 54.8* | 0.5 | 0.7
CCOC(=O)/C(CCCN(CC)CC)=N\O | 1.31 | -4.2 | -0.7 | 1 | 1
Cc1ccc(N)c(C(=O)c2ccccc2)c1 | -0.26 | 84.8* | 2.7 | 1 | 0.2
CC(O)(CS(=O)(=O)c1ccccc1)C(=O)Nc1ccc(C(F)(F)F)cc1 (configuration not stated) | -0.168 | 64.8* | 9.3 | 0.9 | 0.4
NCC(CC(=O)O)c1ccc(Cl)cc1 (configuration not stated) | 0.0294 | -14.0 | -15.4 | 1.2 | 1.1
COC(=O)C1=C(c2cc3ccccc3o2)C[C@@H]2CC[C@H]1N2C(=O)NCCO | 0.3 | x | x | x | x
CCCCn1c(=O)c(C(=O)Nc2cnccn2)c(O)c2ccccc21 | -2.64* | 4.5 | 5.0 | 0.9 | 1
CC(C)C[C@H]1C(=O)N2CCCC2[C@]2(O)O[C@](NC(=O)[C@@H]3C=C4c5cccc6[nH]cc(c56)CC4N(C)C3)(C(C)C)C(=O)N12 (some centres not stated) | -0.935 | x | x | x | x
CCOC(=O)C1=C(N)OC2=C(C(=O)CCC2)C12C(=O)N1c3c(ccc(C)c32)C(C)=CC1(C)C (configuration not stated) | -8.29* | x | x | x | x
CN(C)c1ccc(NC(=O)CN2C(=O)CN=C(c3ccccc3)c3ccccc32)cc1 | -5.04* | 65.3* | 1.4 | 1 | 0.3
CCOC(=O)C1=C(N)OC2=C(C(=O)CCC2)C12C(=O)Nc1ccccc12 (configuration not stated) | -0.0265 | -8.2 | 17.7 | 0.8 | 1.1
SMILES | Cav32 inh | CYP2C19 inh | CYP2C9 inhib | CYP2C9 act | CYP2C19 activ
N#CC1=C(N)Oc2c(c(=O)oc3ccccc23)C1c1ccncc1 (configuration not stated) | 1.62 | 57.2* | 95.5* | 0 | 0.4
Cc1ccc2c(c1)CC1(CN2C)C(=O)NC(=O)N(c2cc(C)ccc2C)C1=O (configuration not stated) | -1.81 | 23.3 | 58.9* | 0.4 | 0.8
O=C(c1ccccc1)c1cn(CC(=O)N2CCCC2)c2ccccc12 | -0.0174 | 10.4 | 12.0 | 0.9 | 0.9
CC(C)(C)NC(=O)Cn1cc(C(=O)c2ccccc2F)c2ccccc21 | -2.26 | 38.2 | 38.0 | 0.6 | 0.6
Cc1cccc(CS(=O)(=O)Cc2ccc(C(=O)N3CCC4(CC3)OCCO4)o2)c1 | 0.524 | 32.7 | 57.7* | 0.4 | 0.7
COc1ccc2c(c1)c(C(=O)CN1CCC3(CC1)OCCO3)c(C)n2Cc1ccccc1 | -1.67 | 15.4 | 15.6 | 0.8 | 0.8
